Holding throughout (assay): HT-SELEX; 20 mM HEPES pH 7, 140 mM KCl, 5 mM NaCl, 1 mM K2HPO4, 2 mM MgSO4, 100 uM EGTA, ZnSO4, 0.1% Tween20; room temperature, 1 h; high values mean tight binding
What all share (details): protein: ivt; tags: eGFP (N-terminal); dsDNA, one strand shown

The target of assay [1] is ZNF721 full-length (Homo sapiens, UniProt Q8TF20-2 1-923). An outline of the steps:
(§1)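 Bead-immobilised tagged transcription factor (full-length or DNA-binding-domain fragment), made in HEK293 lysate or cell-free extract, was incubated with a randomized 40-base DNA library. Binding was for 1 h at room temperature in HEPES/KCl low-stringency buffer with Tween20. After washing and heat elution, bound DNA was PCR-amplified over successive cycles and Illumina-sequenced (~3 million 60 bp reads per sample). Binding signal is a relative k-mer count in selected reads; higher means tighter binding.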

Assay [2] addresses ZNF721 DBD2 (Homo sapiens, UniProt Q8TF20-2 395-923). Put shortly: as §1
The target in assay [3] is ZNF721 DBD1 (Homo sapiens, UniProt Q8TF20-2 29-461). An outline of the steps: as §1

This note sets out measurements from publication PMC13541613, “GHT-SELEX demonstrates unexpectedly high intrinsic sequence specificity and complex DNA binding of many human transcription factors”.

ZNF721 full-length, sequence (Q8TF20 other isoform, or with tags, fused parts or gaps): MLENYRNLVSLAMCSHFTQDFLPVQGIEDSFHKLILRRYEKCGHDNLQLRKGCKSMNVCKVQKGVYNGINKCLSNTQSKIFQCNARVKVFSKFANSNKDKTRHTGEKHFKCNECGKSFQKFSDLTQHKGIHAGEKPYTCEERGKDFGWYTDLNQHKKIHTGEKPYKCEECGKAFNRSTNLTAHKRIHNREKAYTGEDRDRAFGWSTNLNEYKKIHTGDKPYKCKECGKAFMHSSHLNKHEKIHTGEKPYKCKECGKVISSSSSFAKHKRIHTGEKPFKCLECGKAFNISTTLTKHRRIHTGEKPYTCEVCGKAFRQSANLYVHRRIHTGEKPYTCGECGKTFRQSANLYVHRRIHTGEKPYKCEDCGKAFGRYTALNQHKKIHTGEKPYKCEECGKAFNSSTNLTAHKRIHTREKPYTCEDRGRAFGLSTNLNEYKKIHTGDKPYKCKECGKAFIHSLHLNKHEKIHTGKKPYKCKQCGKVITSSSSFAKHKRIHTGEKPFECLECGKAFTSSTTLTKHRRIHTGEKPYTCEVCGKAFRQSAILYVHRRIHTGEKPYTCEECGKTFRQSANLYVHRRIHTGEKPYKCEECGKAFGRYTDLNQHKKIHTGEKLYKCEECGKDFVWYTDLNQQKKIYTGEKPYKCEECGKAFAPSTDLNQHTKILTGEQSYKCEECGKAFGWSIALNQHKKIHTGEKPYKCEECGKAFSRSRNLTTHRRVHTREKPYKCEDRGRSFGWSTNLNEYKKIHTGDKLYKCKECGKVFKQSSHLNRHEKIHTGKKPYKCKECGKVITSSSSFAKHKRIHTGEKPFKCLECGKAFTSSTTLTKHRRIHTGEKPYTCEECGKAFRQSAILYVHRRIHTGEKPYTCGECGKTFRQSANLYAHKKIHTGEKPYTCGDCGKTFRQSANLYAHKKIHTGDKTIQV
ZNF721 DBD2, sequence (Q8TF20 383-911): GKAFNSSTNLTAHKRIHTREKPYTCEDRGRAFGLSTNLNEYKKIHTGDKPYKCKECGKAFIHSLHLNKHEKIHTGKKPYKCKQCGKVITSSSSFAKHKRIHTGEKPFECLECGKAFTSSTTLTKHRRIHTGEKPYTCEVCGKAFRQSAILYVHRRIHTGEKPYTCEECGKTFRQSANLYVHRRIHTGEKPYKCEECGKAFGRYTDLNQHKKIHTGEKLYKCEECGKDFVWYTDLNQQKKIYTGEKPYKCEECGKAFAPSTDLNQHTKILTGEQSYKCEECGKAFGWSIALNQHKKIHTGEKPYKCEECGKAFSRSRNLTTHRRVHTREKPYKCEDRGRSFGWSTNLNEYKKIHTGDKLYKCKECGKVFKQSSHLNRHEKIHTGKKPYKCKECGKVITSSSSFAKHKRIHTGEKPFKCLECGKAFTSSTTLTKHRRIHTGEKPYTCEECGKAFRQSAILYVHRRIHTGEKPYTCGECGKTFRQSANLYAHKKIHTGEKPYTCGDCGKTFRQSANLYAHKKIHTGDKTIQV
ZNF721 DBD1, sequence (Q8TF20 17-449): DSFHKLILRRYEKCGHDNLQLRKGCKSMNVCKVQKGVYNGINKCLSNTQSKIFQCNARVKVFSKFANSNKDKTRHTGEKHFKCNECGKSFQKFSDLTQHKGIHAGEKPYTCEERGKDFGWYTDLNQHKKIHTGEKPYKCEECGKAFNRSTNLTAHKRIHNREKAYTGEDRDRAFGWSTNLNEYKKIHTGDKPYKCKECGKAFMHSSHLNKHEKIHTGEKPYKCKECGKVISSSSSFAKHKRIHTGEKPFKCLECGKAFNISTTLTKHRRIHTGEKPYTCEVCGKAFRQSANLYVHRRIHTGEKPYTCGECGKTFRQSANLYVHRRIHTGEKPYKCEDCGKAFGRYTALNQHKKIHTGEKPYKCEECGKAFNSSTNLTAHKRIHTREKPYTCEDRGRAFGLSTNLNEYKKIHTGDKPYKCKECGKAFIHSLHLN

For GAGACACTGC, the binding signal in assay [1] was determined as 0.113 relative 10-mer count; in assay [2] it was 0.128 relative 10-mer count.
Taken in the same sequence, the figures for CAAAGCAGCA were 0.112 relative 10-mer count and 0.132 relative 10-mer count.
Taken in the same sequence, the figures for AAAAAAACAG were 0.967 relative 10-mer count and 0.753 relative 10-mer count.
On to TGGGTATGAA, for which the binding signal is 0.14 relative 10-mer count in assay [1], 0.192 relative 10-mer count in assay [3] and 0.00108 relative 10-mer count in assay [2].
For the sequence CAGAGTACCC, the binding signal was determined as 0.125 relative 10-mer count in assay [1] and 0.18 relative 10-mer count in assay [2].
With CAGCGTTTCC, the binding signal amounted to 0.342 relative 10-mer count in assay [1] and 0.861 relative 10-mer count in assay [2].
Taken in the same sequence, the figures for CAGCGTTGCC were 0.143 relative 10-mer count and 0.423 relative 10-mer count.
As to AGACACTGCT, the binding signal was determined as 0.109 relative 10-mer count in assay [1] and 0.127 relative 10-mer count in assay [2].
The matching figures for CAAAGCAGCG: 0.114 relative 10-mer count and 0.158 relative 10-mer count.
Taken in the same sequence, the figures for AAAAACAGAG were 0.212 relative 10-mer count and 0.213 relative 10-mer count.
As for AACAGCATGC, the binding signal in assay [1] turned out to be 0.113 relative 10-mer count; in assay [2] it was 0.163 relative 10-mer count.
Taken in the same sequence, the figures for AAAAACAGGA were 0.104 relative 10-mer count and 0.113 relative 10-mer count.
Take CAGTGTCTCC: the binding signal in assay [1] worked out at 0.213 relative 10-mer count; in assay [2], 0.552 relative 10-mer count.
Taken in the same sequence, the figures for AAGCAGCGTC were 0.112 relative 10-mer count and 0.133 relative 10-mer count.
On to AAAAACTAGC, for which the binding signal in assay [1] came out at 0.103 relative 10-mer count; in assay [2], 0.135 relative 10-mer count.
In the case of AGCAGTGTTG, the binding signal in assay [1] stood at 0.13 relative 10-mer count; in assay [2], 0.223 relative 10-mer count.
For the sequence GAAACACTGC, the binding signal amounted to 0.118 relative 10-mer count in assay [1] and 0.188 relative 10-mer count in assay [2].
The matching figures for AACAAAGCAG: 0.243 relative 10-mer count and 0.29 relative 10-mer count.
The matching figures for AAAAAACAGC: 1 relative 10-mer count and 0.902 relative 10-mer count.
Taken in the same sequence, the figures for AAACAGCATT were 0.17 relative 10-mer count and 0.254 relative 10-mer count.
With CAGGGTTTCC, the binding signal in assay [1] was 0.162 relative 10-mer count; in assay [2], 0.368 relative 10-mer count.
The matching figures for CAGCATGACC: 0.229 relative 10-mer count and 0.437 relative 10-mer count.
Regarding AAAACAGCCC, the results for the binding signal in assay [1] and in assay [2] were 0.152 relative 10-mer count and 0.156 relative 10-mer count, respectively.
Taken in the same sequence, the figures for AAACACTGTT were 0.135 relative 10-mer count and 0.266 relative 10-mer count.
For the sequence CAGTGTATCC, the binding signal in assay [1] was 0.208 relative 10-mer count; in assay [2], 0.401 relative 10-mer count.
Taken in the same sequence, the figures for AAAAACAGCG were 0.589 relative 10-mer count and 0.668 relative 10-mer count.
The matching figures for AAACTAGCAT: 0.118 relative 10-mer count and 0.175 relative 10-mer count.
Taken in the same sequence, the figures for AACAGCATAT were 0.118 relative 10-mer count and 0.181 relative 10-mer count.
Regarding AAAACAGGGG, the values for the binding signal in assay [1] and in assay [2] were 0.112 relative 10-mer count and 0.145 relative 10-mer count, respectively.
In the case of AACAGCGTAT, the binding signal amounted to 0.225 relative 10-mer count in assay [1] and 0.366 relative 10-mer count in assay [2].
For the sequence AAAAAGCAGG, the binding signal was determined as 0.195 relative 10-mer count in assay [1] and 0.172 relative 10-mer count in assay [2].
Turning to ACAGCATGAC, the binding signal in assay [1] is 0.209 relative 10-mer count; in assay [2], 0.295 relative 10-mer count.
The matching figures for CTGTTTTTTC: 0.357 relative 10-mer count and 0.365 relative 10-mer count.
Taken in the same sequence, the figures for AAAACAGGAT were 0.12 relative 10-mer count and 0.133 relative 10-mer count.
The matching figures for ACAGCGTCTC: 0.212 relative 10-mer count and 0.344 relative 10-mer count.
Regarding AAAAGCAGGG, the binding signal in assay [1] was determined as 0.207 relative 10-mer count; in assay [2], 0.218 relative 10-mer count.
Taken in the same sequence, the figures for AAAACAGTAC were 0.126 relative 10-mer count and 0.166 relative 10-mer count.
Taken in the same sequence, the figures for AACAAACAGC were 0.119 relative 10-mer count and 0.0709 relative 10-mer count.
Taken in the same sequence, the figures for AAACGCTGTT were 0.236 relative 10-mer count and 0.44 relative 10-mer count.
As for AAACAGCACA, the binding signal in assay [1] is 0.11 relative 10-mer count; in assay [2] it was 0.109 relative 10-mer count.
For ACGAAAACAG, the figures for the binding signal in assay [1] and in assay [2] were 0.106 relative 10-mer count and 0.149 relative 10-mer count, respectively.
For CACTGTTTTC, the binding signal in assay [1] worked out at 0.15 relative 10-mer count; in assay [2], 0.248 relative 10-mer count.
The matching figures for CAGCATATCC: 0.162 relative 10-mer count and 0.216 relative 10-mer count.
